Experimental data: PubChem BioAssay AID2330 (Broad Institute, 2010)
Screen size: about 37,000 compounds; about 2,800 (7.6%) were called active. Inconclusive results (about 1%) are left out. The sample as a whole holds a higher share of actives than the screen did. A number with no mark means an inactive call. Cut-off read from the data, not from the text of the source: active = inhibition above about 80%; inconclusive = no clear call, values can overlap the other calls; inactive = below that.

Test: NOMO-1 AML cell viability reduction, primary screen, STK33 inhibitor project, CellTiter-Glo luminescence (AID 2330)
Details: NOMO-1 AML viability, 72 h, stronger effect = higher value, concentration not given here

Row | SMILES | inhibition
1 | C[C@@H]1CN([C@H](C)CO)C(=O)c2cccc(NC(=O)Nc3cccc4ccccc34)c2O[C@@H]1CN(C)Cc1ccccc1 | 47.5%
2 | CC(C)NC(=O)N(C)C[C@H]1Oc2c(NC(=O)C3CCCCC3)cccc2C(=O)N([C@@H](C)CO)C[C@H]1C | -7.34%
3 | C[C@@H]1CN([C@H](C)CO)C(=O)c2cccc(NS(=O)(=O)c3cn(C)cn3)c2O[C@@H]1CN(C)Cc1ccc(C(F)(F)F)cc1 | -20.1%
4 | CC(C)NC(=O)Nc1cccc2c1O[C@H](CN(C)S(=O)(=O)c1ccccc1)[C@@H](C)CN([C@@H](C)CO)C2=O | 6.74%
5 | CC(C)=CC1C(C(=O)O)C1(C)C (stereo unspecified) | -10.7%
6 | C[C@H]1CN([C@@H](C)CO)C(=O)c2cc(NC(=O)Nc3ccc4c(c3)OCO4)ccc2O[C@H]1CN(C)S(=O)(=O)c1ccc(F)cc1 | 18.9%
7 | COc1ccc(CN(C)C[C@H]2Oc3c(NC(=O)C4CCCCC4)cccc3C(=O)N([C@@H](C)CO)C[C@@H]2C)cc1 | 15.7%
8 | NC(=O)c1c(NC(=O)c2cnn3c(C(F)F)cc(-c4ccccc4)nc23)sc2c1CCCC2 | 112% (active)
9 | O=C(CSc1nnc(-c2ccco2)n1-c1ccccc1)Nc1ccc(F)cc1 | 3.32%
10 | C[C@H]1CN([C@@H](C)CO)C(=O)c2cc(NC(=O)Nc3ccccc3)ccc2O[C@H]1CN(C)S(C)(=O)=O | 15.5%
11 | COc1ccc(CN(C)C[C@@H]2Oc3ccc(NC(=O)NC(C)C)cc3C(=O)N([C@@H](C)CO)C[C@H]2C)cc1 | 11.8%
12 | C[C@@H]1CN([C@@H](C)CO)C(=O)c2cccc(NC(=O)Nc3ccc(C(F)(F)F)cc3)c2O[C@@H]1CN(C)S(=O)(=O)c1cccs1 | 96.7% (active)
13 | Cc1ccc(S(=O)(=O)Nc2cccc3c2O[C@@H](CN(C)S(=O)(=O)c2ccc(C)cc2)[C@H](C)CN([C@@H](C)CO)C3=O)cc1 | 4.36%
14 | CNC[C@H]1Oc2c(NC(=O)C3CC3)cccc2C(=O)N([C@@H](C)CO)C[C@@H]1C | 15.2%
15 | C[C@H](CO)N1C[C@H](C)[C@@H](CN(C)S(=O)(=O)c2ccc(F)cc2)Oc2c(NC(=O)Nc3ccccc3)cccc2C1=O | 8.66%
16 | CCc1cc(C(=O)OC)c(NC(=O)CC2Sc3ccc(C(F)(F)F)cc3NC2=O)s1 (stereo unspecified) | 43.5%
17 | C[C@@H]1CN([C@@H](C)CO)C(=O)c2cc(NS(=O)(=O)c3ccccc3)ccc2O[C@@H]1CN(C)Cc1ccc(C(=O)O)cc1 | 28.2%
18 | N#Cc1cccc(CSc2nnc(CCCO)n2-c2ccccc2)c1 | -3.86%
19 | O=C(CN1C(=O)c2ccccc2S1(=O)=O)Nc1ccc(F)c(F)c1 | 36.7%
20 | C[C@@H]1CN([C@H](C)CO)C(=O)c2cccc(NC(=O)c3nc4ccccc4s3)c2O[C@@H]1CN(C)Cc1ccc(Oc2ccccc2)cc1 | 54.9%
21 | CC(=O)Nc1ccc(NC(=O)COc2ccccc2C(=O)Nc2cccc(Cl)c2Cl)cc1 | -3.66%

Row | SMILES | inhibition
22 | O=C(O)c1c(Br)c(Br)c(Br)c(Br)c1-c1c2ccc(=O)cc-2oc2cc(O)ccc12 | 21.5%
23 | C[C@@H]1CN([C@H](C)CO)C(=O)Cc2cc(NC(=O)c3ccncc3)ccc2O[C@H]1CN(C)S(=O)(=O)c1cccs1 | 13.9%
24 | C[C@H]1CN([C@@H](C)CO)C(=O)Cc2cc(NC(=O)Nc3cccc4ccccc34)ccc2O[C@@H]1CN(C)S(C)(=O)=O | 0.688%
25 | C[C@H]1CN([C@@H](C)CO)C(=O)Cc2cc(NC(=O)Nc3ccc(C(F)(F)F)cc3)ccc2O[C@@H]1CN(C)S(=O)(=O)c1ccc(Cl)cc1 | 105% (active)
26 | C[C@@H]1CN([C@H](C)CO)C(=O)Cc2cc(NC(=O)Cc3ccccc3)ccc2O[C@@H]1CN(C)Cc1ccccc1 | -13.8%
27 | C[C@@H]1CN([C@@H](C)CO)C(=O)c2cccc(NC(=O)c3cnccn3)c2O[C@H]1CN(C)S(=O)(=O)c1cccs1 | 9.49%
28 | COc1ccc(S(=O)(=O)Nc2ccc3c(c2)CC(=O)N([C@@H](C)CO)C[C@@H](C)[C@@H](CN(C)Cc2ccc(C(=O)Nc4ccccc4N)cc2)O3)cc1 | 100% (active)
29 | COc1cc(C2c3c(cc(OC)c(O)c3OC)CC(CO[C@@H]3O[C@H](CO)[C@@H](O)[C@H](O)[C@H]3O)C2CO)cc(OC)c1O (stereo partly specified) | -1.41%
30 | S=c1cc(-c2ccccc2)oc(-c2ccccc2)c1 | 61.2%
31 | N#C/C(=C\c1ccc(O)c(O)c1)C(N)=O | 44.4%
32 | N#C/C(=C\c1ccc(O)c(O)c1)C(=O)NCc1ccccc1 | 133% (active)
33 | C[C@@H]1CN([C@@H](C)CO)C(=O)c2cccc(NC(=O)Nc3ccccc3)c2O[C@H]1CN(C)Cc1ccccc1 | 117% (active)
34 | C[C@@H]1CN([C@H](C)CO)C(=O)c2cccc(NC(=O)CCCCCC(=O)Nc3ccccc3N)c2O[C@H]1CN(C)CC1CCCCC1 | 139% (active)
35 | C[C@H](CO)N1C[C@H](C)[C@H](CN(C)S(=O)(=O)c2cccs2)Oc2ccc(NS(=O)(=O)c3ccc(Cl)cc3)cc2CC1=O | 12.4%
36 | COC(=O)C1=C(C)Nc2c(c(=O)n(C)c(=O)n2C)C1c1cccc(OCc2ccccc2)c1 (stereo unspecified) | 7.28%
37 | COC(=O)c1ccc(NC(=O)CSc2nc(-c3ccccc3)c(-c3ccccc3)[nH]2)cc1 | 102% (active)
38 | COc1ccc(CN(C)C[C@H]2Oc3ccc(NS(=O)(=O)c4c(C)noc4C)cc3CC(=O)N([C@H](C)CO)C[C@H]2C)cc1 | 5.72%
39 | Cc1noc(C)c1S(=O)(=O)Nc1ccc2c(c1)CC(=O)N([C@H](C)CO)C[C@H](C)[C@H](CN(C)S(=O)(=O)c1cn(C)cn1)O2 | -3.68%
40 | C[C@@H]1CN([C@H](C)CO)C(=O)c2cc(NC(=O)C3CC3)ccc2O[C@@H]1CN(C)C | -2.07%
41 | COc1ccc(NC(=O)Nc2ccc3c(c2)C(=O)N([C@H](C)CO)C[C@H](C)[C@@H](CN(C)C(=O)Nc2ccc4c(c2)OCO4)O3)cc1 | 14.3%
